Our source for the outcome and AC50 values is PubChem BioAssay (EPA / NIEHS).

For orientation: AC50 means the midpoint of the concentration-response curve, whichever way the signal moves.

Test [1] concerns the target human Janus Kinase 2 (Jak2), JAK2 (gene 3717) (UniProt O60674). Nature of the test: NVS_ENZ_hJak2: NovaScreen (NVS) Enzymatic Assay for human Janus Kinase 2 (Jak2) (AID 2283169). A digest of the protocol: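 Cell-free recombinant human JAK2 enzyme activity assay, fluorescence/electrophoretic mobility shift read 1 h after dosing. Screened in duplicate at 25 uM, then concentration-response up to 50 uM; activity as signal loss relative to DMSO.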

The target of test [2] is human c-Jun N-terminal Kinases (JNK2), MAPK9 (gene 5601) (UniProt P45984). Nature of the test: NVS_ENZ_hJNK2: NovaScreen (NVS) Enzymatic Assay for human c-Jun N-terminal Kinases (JNK2) (AID 2283171). The essentials:
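Cell-free recombinant human JNK2 activity assay; fluorescent substrate and product separated by electrophoretic mobility shift, read 1 h after dosing. Primary duplicate screen at 25 uM; actives run in concentration-response up to 50 uM, relative to DMSO.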

The target of test [3] is human LYN Proto-Oncogene, Src family Tyrosine Kinase (LynA), LYN (gene 4067) (UniProt P07948). Nature of the test: NVS_ENZ_hLynA: NovaScreen (NVS) Enzymatic Assay for human LYN Proto-Oncogene, Src family Tyrosine Kinase (LynA) (AID 2283173). How it is done:
NVS_ENZ_hLynA is a biochemical, single-readout assay that uses extracted gene-proteins in a cell-free assay. Measurements were taken 1 hour after chemical dosing in a 384-well plate.NVS_ENZ_hLynA is one of one assay component(s) measured or calculated from the NVS_ENZ_hLynA assay. It is designed to make measurements of enzyme activity, a form of enzyme reporter, as detected with fluorescence intensity signals by Fluorescence and electrophoretic mobility shift technology.Data from the assay component NVS_ENZ_hLynA was analyzed into 1 assay endpoint. This assay endpoint, NVS_ENZ_hLynA, was analyzed in the positive analysis fitting direction relative to DMSO as the negative control and baseline of activity. Using a type of enzyme reporter, loss-of-signal activity can be used to understand changes in the enzymatic activity as they relate to the gene LYN. Furthermore, this assay endpoint can be referred to as a primary readout, because this assay has produced multiple assay endpoints where this one serves a enzymatic activity function. To generalize the intended target to other relatable targets, this assay endpoint is annotated to the kinase intended target family, where the subfamily is non-receptor tyrosine kinase. […]

The target of test [4] is Mitogen-activated protein kinase 3 (Homo sapiens) (UniProt P27361). Nature of the test: NVS_ENZ_hMAPK3: NovaScreen (NVS) Enzymatic Assay for human Mitogen-Activated Protein Kinase 3 (MAPK 3) (AID 2283177). The essentials:
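Cell-free enzymatic assay with recombinant protein and specific substrate; fluorescence and electrophoretic mobility shift read-out 1 h after dosing. Primary screen duplicate at 25 uM; actives then run in concentration-response up to 50 uM, loss of signal versus DMSO.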

Test [5] addresses human MAP Kinase-Activated Protein Kinase 2 (MAPKAPK2), MAPKAPK2 (gene 9261) (UniProt P49137). Nature of the test: NVS_ENZ_hMAPKAPK2: NovaScreen (NVS) Enzymatic Assay for human MAP Kinase-Activated Protein Kinase 2 (MAPKAPK2) (AID 2283178). The essentials: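 Cell-free recombinant human MAPKAPK2 activity measured by fluorescence with electrophoretic mobility shift separation of substrate and product, 1 hr after dosing. Loss of signal versus DMSO; primary screen at 25 uM, concentration-response up to 50 uM.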

For test [6], the target named is human Matrix Metalloproteinase-2 (MMP2), MMP2 (gene 4313) (UniProt P08253). Nature of the test: NVS_ENZ_hMMP2: NovaScreen (NVS) Enzymatic Assay for human Matrix Metalloproteinase-2 (MMP2) (AID 2283184). The essentials:
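Cell-free recombinant MMP2 activity with a fluorescent substrate, read 1 h after dosing. Primary screen in duplicate at 25 uM; actives then run in concentration series; loss of signal fitted versus DMSO.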

Test [7] addresses human Matrix Metalloproteinase-3 (MMP3), MMP3 (gene 4314) (UniProt P08254). Nature of the test: NVS_ENZ_hMMP3: NovaScreen (NVS) Enzymatic Assay for human Matrix Metalloproteinase-3 (MMP3) (AID 2283185). A digest of the protocol: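 Cell-free recombinant human MMP3 activity, fluorescence intensity read 1 h after dosing. Primary screen duplicate at 25 uM, actives retested in concentration series; loss of signal vs DMSO baseline.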

Results filed as inconclusive are left out. Calls of active or inactive are those of the source. How the source made its calls: active means hit-call score of the fitted dose curve at least 0.9, where 1 is the maximum; inconclusive means response in the unintended direction; inactive means score below 0.9.

human Matrix Metalloproteinase-3 (MMP3), MMP3 (gene 4314), sequence (P08254 whole entry, looked up): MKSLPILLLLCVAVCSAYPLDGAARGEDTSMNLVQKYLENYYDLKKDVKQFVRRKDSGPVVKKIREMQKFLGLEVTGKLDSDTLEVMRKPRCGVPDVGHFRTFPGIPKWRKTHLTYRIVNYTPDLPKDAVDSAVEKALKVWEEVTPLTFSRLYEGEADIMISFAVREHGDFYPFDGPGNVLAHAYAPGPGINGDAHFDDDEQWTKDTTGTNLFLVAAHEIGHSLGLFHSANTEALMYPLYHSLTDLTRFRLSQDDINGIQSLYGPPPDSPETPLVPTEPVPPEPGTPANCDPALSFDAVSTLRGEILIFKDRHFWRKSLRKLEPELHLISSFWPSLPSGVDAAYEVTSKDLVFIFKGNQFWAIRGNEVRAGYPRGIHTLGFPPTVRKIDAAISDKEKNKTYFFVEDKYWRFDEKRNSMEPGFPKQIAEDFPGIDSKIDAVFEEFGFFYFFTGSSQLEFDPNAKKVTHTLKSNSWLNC
Mitogen-activated protein kinase 3 (Homo sapiens), sequence (P27361 whole entry, looked up): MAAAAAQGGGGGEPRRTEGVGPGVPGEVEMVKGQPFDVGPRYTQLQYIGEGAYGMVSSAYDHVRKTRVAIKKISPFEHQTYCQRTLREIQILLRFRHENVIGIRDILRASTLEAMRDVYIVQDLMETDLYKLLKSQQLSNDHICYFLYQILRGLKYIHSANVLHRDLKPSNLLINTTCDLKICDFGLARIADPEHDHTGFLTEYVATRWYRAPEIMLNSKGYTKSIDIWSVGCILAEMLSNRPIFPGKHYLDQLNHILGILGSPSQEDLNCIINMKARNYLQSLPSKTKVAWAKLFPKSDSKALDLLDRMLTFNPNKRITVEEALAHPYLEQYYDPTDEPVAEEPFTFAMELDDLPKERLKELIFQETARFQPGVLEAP
human c-Jun N-terminal Kinases (JNK2), MAPK9 (gene 5601), sequence (P45984 whole entry, looked up): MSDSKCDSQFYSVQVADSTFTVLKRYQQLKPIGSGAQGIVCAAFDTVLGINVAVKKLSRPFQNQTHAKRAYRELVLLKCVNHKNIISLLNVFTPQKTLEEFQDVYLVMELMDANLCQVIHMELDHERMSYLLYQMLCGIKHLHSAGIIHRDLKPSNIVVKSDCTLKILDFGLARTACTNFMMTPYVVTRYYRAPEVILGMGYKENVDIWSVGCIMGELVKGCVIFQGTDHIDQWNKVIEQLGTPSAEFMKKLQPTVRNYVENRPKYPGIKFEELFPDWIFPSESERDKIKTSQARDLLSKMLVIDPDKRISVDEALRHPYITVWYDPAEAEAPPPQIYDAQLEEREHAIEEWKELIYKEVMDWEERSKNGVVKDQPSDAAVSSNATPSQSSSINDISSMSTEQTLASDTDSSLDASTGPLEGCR
human LYN Proto-Oncogene, Src family Tyrosine Kinase (LynA), LYN (gene 4067), sequence (P07948 whole entry, looked up): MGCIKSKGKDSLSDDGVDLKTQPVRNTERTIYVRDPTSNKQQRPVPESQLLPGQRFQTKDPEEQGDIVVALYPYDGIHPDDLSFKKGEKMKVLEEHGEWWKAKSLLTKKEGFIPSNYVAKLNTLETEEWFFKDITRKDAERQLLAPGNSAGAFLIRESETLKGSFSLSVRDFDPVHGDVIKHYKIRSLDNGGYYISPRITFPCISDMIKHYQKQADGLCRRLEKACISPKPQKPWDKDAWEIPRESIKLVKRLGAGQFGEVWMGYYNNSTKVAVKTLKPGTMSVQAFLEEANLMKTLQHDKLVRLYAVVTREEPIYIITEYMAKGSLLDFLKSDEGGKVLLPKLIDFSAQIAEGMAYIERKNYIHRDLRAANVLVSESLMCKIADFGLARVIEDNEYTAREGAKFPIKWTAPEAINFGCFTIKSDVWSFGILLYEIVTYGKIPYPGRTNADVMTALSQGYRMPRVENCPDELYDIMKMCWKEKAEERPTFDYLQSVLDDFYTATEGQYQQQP
human MAP Kinase-Activated Protein Kinase 2 (MAPKAPK2), MAPKAPK2 (gene 9261), sequence (P49137 whole entry, looked up): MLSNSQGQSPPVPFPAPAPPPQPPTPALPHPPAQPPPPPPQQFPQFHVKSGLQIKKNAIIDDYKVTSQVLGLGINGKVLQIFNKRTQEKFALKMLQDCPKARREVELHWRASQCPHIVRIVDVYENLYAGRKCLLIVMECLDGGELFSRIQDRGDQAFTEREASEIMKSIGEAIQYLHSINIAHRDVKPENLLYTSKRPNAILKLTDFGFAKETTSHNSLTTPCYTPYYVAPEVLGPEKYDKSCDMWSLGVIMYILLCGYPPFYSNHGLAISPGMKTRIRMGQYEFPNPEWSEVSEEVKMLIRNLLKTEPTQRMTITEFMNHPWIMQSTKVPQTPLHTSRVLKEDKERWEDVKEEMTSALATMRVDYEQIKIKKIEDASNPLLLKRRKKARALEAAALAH
human Janus Kinase 2 (Jak2), JAK2 (gene 3717), sequence (O60674 whole entry, looked up): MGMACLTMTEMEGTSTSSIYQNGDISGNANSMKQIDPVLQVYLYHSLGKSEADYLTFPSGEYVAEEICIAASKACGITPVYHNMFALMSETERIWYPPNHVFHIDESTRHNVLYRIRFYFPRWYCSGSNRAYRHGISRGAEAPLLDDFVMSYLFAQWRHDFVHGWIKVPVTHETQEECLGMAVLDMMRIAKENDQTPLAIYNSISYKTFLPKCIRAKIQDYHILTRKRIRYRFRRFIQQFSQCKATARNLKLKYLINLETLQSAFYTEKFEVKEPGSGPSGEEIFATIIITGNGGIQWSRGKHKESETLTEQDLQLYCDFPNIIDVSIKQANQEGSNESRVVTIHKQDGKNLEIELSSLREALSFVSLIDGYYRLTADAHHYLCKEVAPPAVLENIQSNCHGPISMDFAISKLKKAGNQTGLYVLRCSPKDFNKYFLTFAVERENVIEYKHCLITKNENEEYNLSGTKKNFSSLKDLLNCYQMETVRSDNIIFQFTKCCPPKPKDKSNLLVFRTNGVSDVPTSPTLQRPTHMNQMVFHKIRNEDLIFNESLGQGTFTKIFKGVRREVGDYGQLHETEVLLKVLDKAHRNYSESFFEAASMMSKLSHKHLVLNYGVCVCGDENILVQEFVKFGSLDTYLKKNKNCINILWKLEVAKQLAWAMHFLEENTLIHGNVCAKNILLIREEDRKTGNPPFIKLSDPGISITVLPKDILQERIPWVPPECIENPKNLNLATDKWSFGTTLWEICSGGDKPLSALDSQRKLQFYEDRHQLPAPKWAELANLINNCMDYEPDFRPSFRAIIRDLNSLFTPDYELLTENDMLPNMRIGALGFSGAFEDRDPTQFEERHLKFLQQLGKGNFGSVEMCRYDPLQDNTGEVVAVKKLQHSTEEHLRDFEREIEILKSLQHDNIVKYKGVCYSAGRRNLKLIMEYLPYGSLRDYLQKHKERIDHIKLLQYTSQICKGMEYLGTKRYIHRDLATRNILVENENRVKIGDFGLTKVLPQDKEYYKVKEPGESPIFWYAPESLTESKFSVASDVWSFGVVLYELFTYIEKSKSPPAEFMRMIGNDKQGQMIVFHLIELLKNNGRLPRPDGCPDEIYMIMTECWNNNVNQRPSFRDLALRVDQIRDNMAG
human Matrix Metalloproteinase-2 (MMP2), MMP2 (gene 4313), sequence (P08253 whole entry, looked up): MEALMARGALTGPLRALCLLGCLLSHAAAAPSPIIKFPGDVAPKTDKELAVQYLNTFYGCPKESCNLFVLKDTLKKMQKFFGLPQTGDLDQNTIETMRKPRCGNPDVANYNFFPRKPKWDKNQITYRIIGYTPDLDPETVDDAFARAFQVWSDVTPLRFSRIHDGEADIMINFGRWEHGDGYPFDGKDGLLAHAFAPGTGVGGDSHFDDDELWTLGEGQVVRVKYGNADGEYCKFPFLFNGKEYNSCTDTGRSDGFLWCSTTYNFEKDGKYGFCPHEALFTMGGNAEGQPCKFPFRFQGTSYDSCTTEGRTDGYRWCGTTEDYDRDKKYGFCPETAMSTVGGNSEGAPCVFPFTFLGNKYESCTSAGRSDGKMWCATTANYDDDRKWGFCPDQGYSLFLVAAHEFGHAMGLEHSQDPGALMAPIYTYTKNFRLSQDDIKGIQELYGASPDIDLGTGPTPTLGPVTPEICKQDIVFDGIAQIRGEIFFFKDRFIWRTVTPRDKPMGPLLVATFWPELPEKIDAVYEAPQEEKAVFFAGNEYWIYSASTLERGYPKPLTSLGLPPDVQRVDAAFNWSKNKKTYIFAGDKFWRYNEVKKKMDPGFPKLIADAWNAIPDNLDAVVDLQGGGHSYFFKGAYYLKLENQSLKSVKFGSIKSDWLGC

Consider `FC(F)(F)C(F)(F)C(F)(F)C(F)(F)C(F)(F)C(F)(F)CCI`, for which, in test [1], the compound was classed as inactive.

As to `NCCO`, in test [2], the compound was called inactive.

Take `CC(=O)Oc1ccccc1C(=O)O`: the result in test [3] was inactive.

As for `O=C(O)CCCCC(=O)O`, in test [4], the result was inactive.

Consider `CC(C)c1ccc(C(=O)N=C(N)N)cc1S(C)(=O)=O`, for which the call in test [5] was inactive.

For the compound `CCCc1cc(=O)[nH]c(=S)[nH]1`, the outcome in test [6] was inactive.

For `CCCCc1ccc2c(n1)[C@@H](c1ccc(OC)cc1C[C@H](C)C(=O)O)[C@H](C(=O)O)[C@H]2c1ccc2c(c1)OCO2`, the concentration at half-maximal activity (AC50) in test [7] was 38.6 µM (active).

For `COc1cc(C=O)ccc1O`, the AC50 in test [7] is 3.71 µM (active).

For the compound `Cc1ccc(C(C)C)c(O)c1`, the compound was classed as inactive in test [2].

Take `Cc1ccc(Cl)cc1`: the compound was called inactive in test [4].
